The text below walks through data of PubChem BioAssay (NCI).

A short description of assay [1]: NCI Yeast Anticancer Drug Screen. Data for the rad50 strain (AID 155).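 Further: 0% = growth of vehicle-only cultures of the same strain.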 The following applies: S. cerevisiae rad50 strain growth inhibition, hits give high values. Summed up:
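Yeast carrying a defined DNA repair defect were exposed to test compounds, and growth was compared with vehicle-treated controls to give percent inhibition.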

Assay [2] in a line: NCI Yeast Anticancer Drug Screen. Data for the mec2-1 strain (AID 157). The following applies: S. cerevisiae mec2-1 strain, hits give high values. Put shortly: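 Each compound was tested on mec2-1 yeast, a strain altered in DNA damage repair or cell cycle control. Growth inhibition is reported relative to vehicle.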
Assay [3] in a line: NCI Yeast Anticancer Drug Screen. Data for the sgs1 mgt1 strain (AID 161).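 Further: 0% = growth of cultures given vehicle only.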 The following applies: S. cerevisiae sgs1 mgt1 strain, hits give high values. Put shortly:
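Genetically altered yeast, compound exposure, growth inhibition relative to vehicle.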

The nature of assay [4]: NCI Yeast Anticancer Drug Screen. Data for the cln2 rad14 strain (AID 165).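 Further: 0% = growth equal to vehicle treated cultures.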 The following applies: S. cerevisiae cln2 rad14 strain, hits give high values. Summed up: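 Test compounds were added to cln2 rad14 yeast cultures; inhibition of growth was then determined by comparison with vehicle treatment.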
The nature of assay [5]: NCI Yeast Anticancer Drug Screen. Data for the bub3 strain (AID 167). The following applies: S. cerevisiae bub3 mutant strain, hits give high values. Put shortly:
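Compounds were applied to a genetically altered yeast strain carrying a cell-cycle control defect. Growth inhibition was scored against vehicle-treated controls.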

A short description of assay [6]: NCI Yeast Anticancer Drug Screen. Data for the mlh1 rad18 strain (AID 175). The following applies: S. cerevisiae mlh1 rad18 strain growth inhibition, hits give high values. Put shortly: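 Inhibition values reflect reduced growth of mutant yeast versus vehicle-treated controls following compound exposure; the mutations affect DNA damage repair.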
[7] abbreviates: at 5.0 µM (retest, dose inferred, filed as 0.5).
Where [8] appears, read: at 50.0 µM (retest, dose inferred, filed as 5.0).

Each structure is given as a SMILES string. This is part of a sample that, as a whole, favours compounds with a hit. Of some 79,000 tested, about 15% had one in any assay. A number with no mark means an inactive call. The source made the active and inactive calls. No stated cut-off is given here; in the data, active means growth inhibition above about 70%; inactive means the rest.

On to `NCCC(N)P(=O)(O)O` (stereo not given), for which the growth inhibition in assay [1] (setting [7]) was -166%; in assay [1] (setting [8]), -150%; in assay [1] (at 50.0 µM), 20.6%; in assay [2] (setting [7]), -46%; in assay [2] (setting [8]), -48%; in assay [2] (at 50.0 µM), 16.2%. The growth inhibition in assay [3] (setting [7]) was -61%; in assay [3] (setting [8]), -60%; in assay [3] (at 50.0 µM) it was -3.9%; in assay [4] (setting [7]) it was -61%; in assay [4] (setting [8]), -51%; in assay [4] (at 50.0 µM), 16.6%. Further, the growth inhibition in assay [5] (setting [7]) is -74%; in assay [5] (setting [8]) it was -71%; in assay [5] (at 50.0 µM), 13%; in assay [6] (setting [7]) it was -141%; in assay [6] (setting [8]), -111%; in assay [6] (at 50.0 µM) it was 0.45%.
Turning to `[N-]=[N+]=Nc1c(-c2ccccc2)c(Cl)nc2ccccc12`, the growth inhibition was 11% in assay [1] (setting [7]); 99% (active) in assay [1] (setting [8]); 76% (active) in assay [1] (at 50.0 µM); -7% in assay [2] (setting [7]); 98% (active) in assay [2] (setting [8]); 76.1% (active) in assay [2] (at 50.0 µM). Besides, the growth inhibition in assay [3] (setting [7]) was -4%; in assay [3] (setting [8]), 98% (active); in assay [3] (at 50.0 µM) it was 85.2% (active); in assay [4] (setting [7]), 20%; in assay [4] (setting [8]), 98% (active); in assay [4] (at 50.0 µM), 82.9% (active). The growth inhibition in assay [5] (setting [7]) was -33%; in assay [5] (setting [8]) it was 97% (active); in assay [5] (at 50.0 µM), 87.4% (active); in assay [6] (setting [7]), 2%; in assay [6] (setting [8]) it was 98% (active); in assay [6] (at 50.0 µM) it was 87.2% (active).
In the case of `C=C1CC2(CC(C(C)C)CCC2C)OC1=O` (stereo not given), the growth inhibition was 14% in assay [1] (setting [7]); 38% in assay [1] (setting [8]); 7.5% in assay [1] (at 50.0 µM); 13% in assay [2] (setting [7]); 52% in assay [2] (setting [8]); -2.45% in assay [2] (at 50.0 µM). The growth inhibition is 23% in assay [3] (setting [7]); 54% in assay [3] (setting [8]); 14.7% in assay [3] (at 50.0 µM); 31% in assay [4] (setting [7]); 57% in assay [4] (setting [8]); 19.6% in assay [4] (at 50.0 µM). Besides, the growth inhibition in assay [5] (setting [7]) is 42%; in assay [5] (setting [8]), 53%; in assay [5] (at 50.0 µM), -11.8%; in assay [6] (setting [7]), 35%; in assay [6] (setting [8]), 64%; in assay [6] (at 50.0 µM), 2.3%.
On to `Cc1ccc(-c2c(C#N)c(-c3ccc(Cl)cc3)c(C#N)c(=O)n2NS(=O)(=O)c2ccccc2)cc1`, for which the growth inhibition in assay [1] (setting [7]) is 38%; in assay [1] (setting [8]), 50%; in assay [1] (at 50.0 µM), 63.2%; in assay [2] (setting [7]) it was 34%; in assay [2] (setting [8]), 59%; in assay [2] (at 50.0 µM) it was 71% (active). The growth inhibition in assay [3] (setting [7]) is 28%; in assay [3] (setting [8]) it was 58%; in assay [3] (at 50.0 µM) it was 69%; in assay [4] (setting [7]), 53%; in assay [4] (setting [8]), 60%; in assay [4] (at 50.0 µM), 63.6%. The growth inhibition in assay [5] (setting [7]) was 52%; in assay [5] (setting [8]) it was 64%; in assay [5] (at 50.0 µM), 71% (active); in assay [6] (setting [7]), 31%; in assay [6] (setting [8]), 49%; in assay [6] (at 50.0 µM) it was 74.3% (active).
Take `CC(=O)CCC(Br)(CCC(Br)(CCC(C)=O)[N+](=O)[O-])[N+](=O)[O-]` (stereo not given): the growth inhibition in assay [1] (setting [7]) was 0%; in assay [1] (setting [8]) it was 13%; in assay [1] (at 50.0 µM), 95.2% (active); in assay [2] (setting [7]), 8%; in assay [2] (setting [8]), 14%; in assay [2] (at 50.0 µM), 90.5% (active). In addition, the growth inhibition in assay [3] (setting [7]) was -5%; in assay [3] (setting [8]) it was 33%; in assay [3] (at 50.0 µM) it was 81.8% (active); in assay [4] (setting [7]) it was 15%; in assay [4] (setting [8]) it was 29%; in assay [4] (at 50.0 µM), 91.5% (active). In addition, the growth inhibition was 11% in assay [5] (setting [7]); 28% in assay [5] (setting [8]); 79% (active) in assay [5] (at 50.0 µM); 12% in assay [6] (setting [7]); 22% in assay [6] (setting [8]); 98.3% (active) in assay [6] (at 50.0 µM).
Take `CC/C(=C(\CC)c1ccc(O)c(CN(CC)CC)c1)c1ccc(OC)cc1`: the growth inhibition was -1% in assay [1] (setting [7]); 68% in assay [1] (setting [8]); 99.4% (active) in assay [1] (at 50.0 µM); 15% in assay [2] (setting [7]); 62% in assay [2] (setting [8]); 99.7% (active) in assay [2] (at 50.0 µM). Besides, the growth inhibition is -31% in assay [3] (setting [7]); 92% (active) in assay [3] (setting [8]); 99.6% (active) in assay [3] (at 50.0 µM); -1% in assay [4] (setting [7]); 80% (active) in assay [4] (setting [8]); 99.5% (active) in assay [4] (at 50.0 µM). In addition, the growth inhibition is 0% in assay [5] (setting [7]); 65% in assay [5] (setting [8]); 99.4% (active) in assay [5] (at 50.0 µM); 5% in assay [6] (setting [7]); 99% (active) in assay [6] (setting [8]); 99.5% (active) in assay [6] (at 50.0 µM).
Turning to `OC(c1cc(-c2ccccc2)nc2c(Cl)cc(Cl)cc12)C1CCCCN1` (stereo not given), the growth inhibition is 14% in assay [1] (setting [7]); 97% (active) in assay [1] (setting [8]); 99.5% (active) in assay [1] (at 50.0 µM); 18% in assay [2] (setting [7]); 92% (active) in assay [2] (setting [8]); 99.6% (active) in assay [2] (at 50.0 µM). Besides, the growth inhibition in assay [3] (setting [7]) was 18%; in assay [3] (setting [8]) it was 98% (active); in assay [3] (at 50.0 µM) it was 99.1% (active); in assay [4] (setting [7]), 3%; in assay [4] (setting [8]), 98% (active); in assay [4] (at 50.0 µM) it was 98.3% (active). The growth inhibition in assay [5] (setting [7]) was 2%; in assay [5] (setting [8]), 99% (active); in assay [5] (at 50.0 µM), 97.5% (active); in assay [6] (setting [7]), 11%; in assay [6] (setting [8]), 96% (active); in assay [6] (at 50.0 µM), 98.8% (active).
On to `COC(=O)NNc1c([N+](=O)[O-])cnn(-c2ccccc2)c1=O`, for which the growth inhibition in assay [1] (setting [7]) is 18%; in assay [1] (setting [8]), 56%; in assay [1] (at 50.0 µM), 14.9%; in assay [2] (setting [7]) it was -5%; in assay [2] (setting [8]) it was 10%; in assay [2] (at 50.0 µM), 0.55%. Moreover, the growth inhibition was -1% in assay [3] (setting [7]); -14% in assay [3] (setting [8]); 14% in assay [3] (at 50.0 µM); 9% in assay [4] (setting [7]); 32% in assay [4] (setting [8]); 30% in assay [4] (at 50.0 µM). Also, the growth inhibition was 11% in assay [5] (setting [7]); 26% in assay [5] (setting [8]); 0.9% in assay [5] (at 50.0 µM); -11% in assay [6] (setting [7]); -12% in assay [6] (setting [8]); -8.15% in assay [6] (at 50.0 µM).
With `COc1cccc2c1C(=O)c1c(O)c3c(c(O)c1C2=O)C[C@@](O)(/C(C)=N\NC(N)=O)C[C@@H]3OC1CC(N)C(O)C(C)O1` (stereo not given in full), the growth inhibition was 30% in assay [1] (setting [7]); 83% (active) in assay [1] (setting [8]); 88.8% (active) in assay [1] (at 50.0 µM); 52% in assay [2] (setting [7]); 34% in assay [2] (setting [8]); 43.8% in assay [2] (at 50.0 µM). Also, the growth inhibition in assay [3] (setting [7]) was 6%; in assay [3] (setting [8]), 30%; in assay [3] (at 50.0 µM), 36.9%; in assay [4] (setting [7]), 7%; in assay [4] (setting [8]), 30%; in assay [4] (at 50.0 µM) it was 1.5%. Moreover, the growth inhibition in assay [5] (setting [7]) was 6%; in assay [5] (setting [8]), 45%; in assay [5] (at 50.0 µM), 35.6%; in assay [6] (setting [7]) it was 8%; in assay [6] (setting [8]) it was 7%; in assay [6] (at 50.0 µM), 57%.
As to `COc1cc(/C=C\C(=O)c2cccc(O)c(=O)c2)cc(OC)c1OC`, the growth inhibition was -3% in assay [1] (setting [7]); 53% in assay [1] (setting [8]); 69.1% in assay [1] (at 50.0 µM); 1% in assay [2] (setting [7]); 65% in assay [2] (setting [8]); 50.5% in assay [2] (at 50.0 µM). Further, the growth inhibition is 16% in assay [3] (setting [7]); 83% (active) in assay [3] (setting [8]); 63.5% in assay [3] (at 50.0 µM); -15% in assay [4] (setting [7]); 50% in assay [4] (setting [8]); 5.6% in assay [4] (at 50.0 µM). Moreover, the growth inhibition in assay [5] (setting [7]) is 2%; in assay [5] (setting [8]), 67%; in assay [5] (at 50.0 µM), 65.5%; in assay [6] (setting [7]) it was 7%; in assay [6] (setting [8]) it was 89% (active); in assay [6] (at 50.0 µM), 54.9%.
